Sampled rows, rich in hits. Any-hit rate of the full collection: about 5.4%.
VACV Venus inh = inhibitors of vaccinia virus (Venus reporter) | Vaccinia virus Venus reporter expression, fluorescence | Potency, µM (highest dose often 36.5 µM), inactives show at the highest dose activity change, negative = inhibition, hits mostly inhibitors | 330,000 tested, 0.46% active | AID 720580; calls by dose curve; tested in A549 cells; also: nearly all actives have a fitted effect of over 30% in size
Marburg entry inh = blocks Marburg virus binding to or entry into cells; 300,000 tested, 1.8% active; AID 540276; Potency, µM (highest dose often 37.8 µM), without a hit: top-dose activity change, negative = inhibition, usual class: inhibitors; Marburg virus pseudotyped entry inhibition, cell reporter; calls by dose curve; tested in HEK293 cells
VACV mCherry inh = vaccinia inhibition (mCherry reporter) | Vaccinia virus mCherry reporter infection, fluorescence | 310,000 tested, 0.63% active | Potency, µM (doses to about 36.5 µM), for inactives: at the top dose activity change, negative = inhibition, usual class: inhibitors; calls by dose curve; tested in A549 cells; also: nearly all actives have a fitted effect of over 35% in size
FMDV inh = blocks foot and mouth disease virus; FMDV antiviral cell-based qHTS; Potency, µM (top dose mostly 57.9 µM), inactives show at the highest dose activity change, negative = inhibition, actives largely listed as inhibitors; 410,000 tested, 1.2% active; AID 1159524; calls by dose curve; tested in HEK293T cells; also: read-out not given here; nearly all actives have a fitted effect of over 45% in size
Sm TGR inh = blocks Schistosoma mansoni thioredoxin glutathione reductase; Potency, µM (highest dose often 114 µM), without a hit: top-dose activity change, negative = inhibition, hits mostly inhibitors; purified TGR, DTNB reduction, TNB absorbance 405 nm; AID 485364; 360,000 tested, 3% active; active = well fitted inhibition curve with a large enough effect; inconclusive = small, poorly fitted or top-dose-only effect; inactive = no such curve, though single readings can be large or run the other way; also: nearly all actives have a fitted effect of over 60% in size
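TGR 20 nM + NADPH 100 uM (dispensed conc.), cpd preinc 15 min RT; start with NADPH (500 uM addition) then DTNB (15 mM addition). Kinetic TNB absorbance, 405 nm filter. Four-parameter Hill fit across titration.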
LASV entry inh = blocks Lassa virus binding to or entry into cells; Lassa virus pseudotype entry inhibition, cell reporter; Potency, µM (series often up to 37.9 µM), for inactives: at the highest dose activity change, negative = inhibition, hits mostly inhibitors; 300,000 tested, 1.2% active; calls by dose curve; tested in HEK293 cells; also: nearly all actives have a fitted effect of over 50% in size
Numbers without * were called inactive; i = inactive; ? = inconclusive; nt = not tested or not shown; ! = not confirmed by another sample; [ ] = remark or other dose. % is scaled to controls: 0 for no effect and ±100 for the full control effect; potency is read from the fitted curve at half-maximal effect.

SMILES | VACV Venus inh | Marburg entry inh | VACV mCherry inh | FMDV inh | Sm TGR inh | LASV entry inh
COc1cccc(CNC(=O)Cc2c(C)c3c(cc(C)c4c(C)coc43)oc2=O)c1 | -7% | 1%[46.1 µM] | -9% | -3% | -1% | 11%[46.1 µM]
COc1ccc(CCNc2oc(COc3cccc(C)c3)nc2C#N)cc1OC | -5% | ? | -22% | -56% | -12% | ?
O=C(NC(c1ccc(F)cc1)c1ccc2ccccc2n1)C1CCN(CCOc2ccc(F)cc2)CC1 (configuration not stated) | 10µM* | nt | 11µM* | ? | nt | nt
O=c1[nH]c2cc3c(cc2cc1CN(Cc1nnnn1C1CCCC1)C1CCCC1)OCCO3 | nt | ? | nt | 36% | 50µM* | -14%
Nc1ccc(C(=O)Oc2ccc([N+](=O)[O-])cc2)c(O)c1 | nt | nt | nt | nt | 28µM* | nt
Cc1ccc(S(=O)(=O)c2c(C)nn(C(C)(C)C)c2OC(=O)c2cccs2)cc1 | ? | ? | nt | ? | -4% | 13µM*
C=C1CCN([C@@H](Cc2ccccc2)C(=O)O)S(=O)(=O)c2ccccc21 | -3% | nt | i | -13% | nt | nt
COc1cc(OC)c(OC)cc1CN1CCN(Cc2cccn2C)CC1 | -13% | 21µM* | -18% | -6% | ? | 0%
COc1ccc(-c2csc(NC(=O)C3CC(=O)N(Cc4ccccc4)C3)n2)cc1OC (configuration not stated) | ? | ? | -16% | 32µM* | -4% | -18%
CCN1CCc2c(sc(NC(=O)c3ccc(S(=O)(=O)N(CC)c4ccccc4)cc3)c2C(N)=O)C1 | 11µM* | ? | ? | 25µM* | -12% | ?
Cc1nn2c(NCCCN(C)C)c3c(nc2c1-c1ccccc1)CCCC3 | -8%[7.34 µM] | 7.1µM* | -21%[7.34 µM] | -14% | 20% | ?
COc1cccc(OCc2nc3ccccc3n2Cc2ccccc2C)c1 | -12% | 26%[46.1 µM] | -9% | -24% | -1% | -23%[46.1 µM]
COC(=O)C12OCC34C(CC5C(C)=C(O)C(=O)CC5(C)C3C(O)C1O)OC(=O)C(OC(=O)/C=C(\C)C(C)C)C24 (configuration not stated) | 1.3µM* | ? | ? | -31% | nt | ?
CCOC(=O)c1c(-c2ccc(OC)cc2)csc1NC(=O)CCN1CCOCC1 | -15% | 0%[46.1 µM] | -10% | -26% | -3% | ?
Cc1ccccc1N1C(=O)CC(N2CCC(C(N)=O)CC2)C1=O (configuration not stated) | -11% | 7% | -7% | nt | 22µM* | -24%
Cc1ccc2c(/C=C/c3c[nH]c4ccccc34)ccnc2c1C | 18% | nt | -15% | nt | nt | nt
CC(C)(C)[C@H]1CCC(=O)N(CCSc2ccc(Br)cc2)CC1 | -14% | nt | -17% | nt | nt | nt
CN1CCc2c(n(CC(O)CNCc3ccccc3)c3ccccc23)C1=O (configuration not stated) | -11% | nt | i | -21% | 0% | nt
COC(=O)c1ccc2c(c1)C(C)(C)C(/C=C/c1ccc(O)cc1)=[N+]2C | nt | ? | nt | 10µM* | -15% | ?
CNC(=O)c1ccsc1NC(=O)c1ccccc1 | -11% | nt | -10% | 26% | 4% | nt
S=c1[nH]nc(-c2ccc(Cl)cc2Cl)n1-c1ccc2c(c1)OCCO2 | -8% | 11% | -10% | 29% | 2% | ?
Cc1nc2sc(C)c(C)n2c(=O)c1S(=O)(=O)N1CCN(c2ccccc2F)CC1 | -7% | nt | -6% | -1% | 4% | 8%[46.1 µM]
CCOc1ccccc1NC(=O)c1nc(S(=O)(=O)Cc2ccccc2)ncc1Cl | nt | nt | nt | 32µM* | 3.5µM* | nt
COc1ccc(OCCC(=O)Nc2cc(C)on2)cc1 | -1% | 16% | -5% | -17% | 40µM* | -9%
CCC(CC)COC(=O)C(C#N)c1nc2ccccc2nc1N1CCN(CC)CC1 (configuration not stated) | nt | 5.2µM* | nt | ? | -4% | ?
SMILES | VACV Venus inh | Marburg entry inh | VACV mCherry inh | FMDV inh | Sm TGR inh | LASV entry inh
CC(=O)Oc1ccc2ccc(=O)oc2c1 | 0.0025µM* | nt | 100µM* | -19% | 6% | nt
CCCNC(=O)c1ccc2c(c1)N=C(C)c1c(C)ccc(C)c1S2 | -19% | ? | ? | -21% | -12% | ?
Cc1csc(NC(=O)c2ccc(S(=O)(=O)N3CCCC3)cc2)n1 | nt | nt | nt | 16% | 0% | nt
CCOC(=O)[C@H]1[C@H]2COc3ccc(Cl)cc3[C@@H]2N2C(=O)CN(Cc3ccc(C)cc3)C(=O)[C@@]12C | ? | nt | -3% | -26% | 0% | nt
Cc1ccc(OC2=NS(=O)(=O)c3ccccc32)cc1 | nt | ? | nt | 8% | -16% | ?
O=C1NC(=O)N(c2ccccc2)C(=O)/C1=C\c1ccccc1[N+](=O)[O-] | -15% | 2% | i | ? | 3.5µM* | -3%
CC(C)Cn1cnc2c(c(-c3ccccc3)c(-c3ccccc3)n2Cc2ccco2)c1=N | ? | 2.8µM* | ? | ? | 6% | 6.3µM*
Cc1sc(NC(=O)c2ccco2)c(CN2CCN(Cc3ccccc3)CC2)c1C | -20% | 13µM* | -27% | -29% | -20% | ?
O=C(Nc1ccc2c(c1)OCCO2)C1CCN(c2nnnn2-c2ccccc2)CC1 | nt | -27% | nt | ? | 15% | ?
O=C(Nc1ccncc1)c1cccc(S(=O)(=O)N2CCN(c3ccc(F)cc3)CC2)c1 | -29% | ? | ? | 20µM* | 1% | ?
CCOC(=O)C1(CCOC)CCN(Cc2ccccc2-c2ccco2)CC1 | 1% | ? | -19% | -12% | 35µM* | -12%[46.1 µM]
COc1nccnc1NS(=O)(=O)c1ccc(NC(=S)NC(=O)c2ccc(F)cc2)cc1 | -13% | 2% | -26% | 52% | 45µM* | -1%
N#Cc1c(NC(=S)NC(=O)c2ccccc2)sc2c1CCC2 | -4% | ? | -15% | 11% | 4µM* | 21%
Cc1nc2nc(-c3cccs3)cn2nc1C | nt | ? | nt | 1% | ? | 10µM*
CC(c1ccccc1)N1C(=O)CC(Sc2ncccc2C(=O)O)C1=O (configuration not stated) | -11% | 1% | -22% | nt | 35µM* | -12%
Cc1ccc(N2CCN(C(=O)C3CCN(c4ncnc5c4nc4n5CCCCC4)CC3)CC2)c(C)c1 | -25% | nt | -14% | ? | -10% | ?
O=C(O)c1ccc(N/N=C/c2ccc(F)c(F)c2)cc1 | 4% | 7.1µM* | -14% | 14µM* | -3% | 6.3µM*
CCOC(=O)Cc1csc(NC(=O)c2ccc(Br)o2)n1 | -20% | 8% | -24% | 9% | 3% | 6%
Cc1ccc(CNC(=O)Nc2ccc(F)cc2)n1C | -10% | 28%[46.1 µM] | -8% | 11% | 14µM* | 16%[46.1 µM]
